# Source: ChEMBL document CHEMBL3988442, “University of Dundee, Small-Polar-MMV Screening Library” (2021)
# The campaign covered roughly 48,000 compounds. About 13,000 (27%) showed an effect of 50% or more. The list shows a part of the results.
# Test system: Wolbachia pipientis
# Assay: Anti-Wolbachia Cell-Based Screen
# Type: functional
# Design: scale not given: in the data most compounds retested in dose-response had high values
# Conditions: 5 µM
row,Structure (SMILES),Percent Effect [%]
1,CCn1ncc(CNC(=O)c2cn(CCC3CCCCN3)nn2)c1C (stereo not drawn),3.216
2,Cc1cccnc1N1CCN(Cc2cc(O)c3cccc(F)c3n2)CC1,-4.875
3,CC(C)(C)CC(=O)N1CSCC1C(=O)NC1=NCCS1 (stereo not drawn),6.289
4,Cc1ccc(-c2ncc(C(=O)N3CCCC(CCN)C3)c(O)n2)cc1 (stereo not drawn),0.928
5,FC(F)(F)c1ccnc(N2CCCN(C3CCOCC3)CC2)c1,-6.382
6,COc1ccccc1OC(C)CNC(=O)c1cnc[nH]1 (stereo not drawn),110.3
7,CC(C)CNC(=O)c1ccc(NC(=O)NC(C)(C)CO)cc1Cl,-9.16
8,CC(C)c1nc(CN2CCOCC2)cs1,0.6364
9,CN1CCO[C@@H]2CN(C(=O)c3ccc4[nH]ccc4c3)CC[C@@H]2C1.O=C(O)C(F)(F)F,-13.85
10,CC(=O)c1ccc(NC(=O)NC(C)c2ccc3c(c2)CC(=O)N3)cc1 (stereo not drawn),0.8032
11,CN(C)c1ncc(CNS(=O)(=O)c2cccc3ccccc23)n1C,5.382
12,CCn1c(CC2CCN(C(=O)C3CNCCO3)CC2)nn(C)c1=O (stereo not drawn),-6.283
13,CC(=O)c1ccc(C(=O)N2C[C@@H]3CC[C@H](C2)N(Cc2ccccc2)C3)s1,-1.466
14,CCN1CCOCC2(CCCN(C(=O)c3cnccn3)C2)C1 (stereo not drawn),95.08
15,CCc1nc(CN2CCCN(C(=O)c3cn[nH]c3C)CC2)cs1,4.84
16,COC(=O)c1ccc(CN2CCC(c3n[nH]c(C)n3)CC2)s1,96.4
17,Cc1ncc(CC(=O)N2CCC3(CCC(=O)N(C4CC4)C3)CC2)c(=O)[nH]1,3.916
18,COCC(=O)N1CCN(c2ccc(C(=O)OC)cc2)CC1C (stereo not drawn),-2.487
19,CN(Cc1nc(CC2CC2)no1)CC1Cc2ccccc2O1 (stereo not drawn),1.11
20,CCSc1ccc(NC(=O)NC2CCc3[nH]ncc3C2)cn1 (stereo not drawn),-2.569
21,CCC(CC)C(O)CNC(=O)Nc1cc(C)nn1C (stereo not drawn),91.79
22,COC(=O)c1ccc(Cn2cccc(C(F)(F)F)c2=O)s1,-1.829
23,COc1ncccc1CN1CCN(c2noc(C(C)C)n2)CC1,-8.091
24,COCCNC(=O)[C@@H]1CC[C@@H]2[C@@H](CCN2c2ncc(F)cn2)O1.O=C(O)C(F)(F)F,-10.3
25,Cc1cccc(C(C)(C)NC(=O)CCS(C)(=O)=O)c1,2.509
26,CNC(=O)Cc1nc(CNc2ccc(SC)c(F)c2)cs1,0.08952

row,Structure (SMILES),Percent Effect [%]
1,CNC(=O)N1CCC2(CC1)CN(C)Cc1cc(F)ccc12.Cl,24.69
2,CCSc1ncc(-c2cc(C3CCC3)nc(N)c2C#N)cn1,87.05
3,COCCO[C@H]1CCN(Cc2cnn(C)c2)[C@H]1Cc1cccnc1,86.22
4,CCS(=O)(=O)CC(=O)Nc1ccc2oc(C3CC3)nc2c1,-4.895
5,CC(C)c1nccn1CC1CCCN1Cc1nc2ccccc2n1C (stereo not drawn),-4.978
6,Cc1cc(C(=O)NCc2ccccc2CN(C)Cc2ccco2)on1,21.5
7,COc1cccc(-c2nc(CNCCc3cccnc3)cs2)c1,20
8,O=S1(=O)NC2(CCCN(Cc3ccc(Cl)cc3)C2)COc2ccccc21 (stereo not drawn),134.9
9,CC(Cn1cccn1)NC(=O)CCc1ccc(S(N)(=O)=O)cc1 (stereo not drawn),6.181
10,O=C1NC[C@@]2(C(=O)O)CN(Cc3ccc(Oc4ccccc4)cc3)C[C@@H]12,22.58
11,COc1ccc(C(O)CN2CC(n3cc(C)cn3)C2)cc1 (stereo not drawn),-26.31
12,CC(C)NC1CCc2c(ccc(=O)n2CC2CC2)C1.O=C(O)C(F)(F)F (stereo not drawn),-1.359
13,CNCCN1C(=O)CC[C@H]2CN(c3cnc4ccccc4n3)CC[C@H]21,-7.782
14,CC(=O)N(CCc1nc(-c2cc(C(N)=O)co2)cs1)C(C)C,-2.269
15,CC(C)NC(=O)N1CCN2C(=O)N(Cc3ccc(F)cc3)C[C@H]2C1,1.439
16,CC(CCc1cccn1C)NC(=O)Nc1cccn(C)c1=O (stereo not drawn),-4.481
17,COc1ccc(C[C@H]2CN(c3cc(OC)ncn3)CC[C@H]2OC)cc1.O=C(O)C(F)(F)F,-1.133
18,O=C(CN1C(=O)CCC1=O)N1CCOC2(CCOCC2)C1,13.71
19,CC(C)=CCC1(C(=O)O)CCCN(c2ccnc(N)n2)C1 (stereo not drawn),0.6776
20,Cc1cc(CN2CCC(C3CCN(CCc4ccccc4)C3)CC2)[nH]n1 (stereo not drawn),-6.326
21,COc1ccccc1C(C)CC(=O)N1CCCS1(=O)=O (stereo not drawn),-3.86
22,Cc1noc(C[C@@H]2COC[C@H]3CN(S(C)(=O)=O)C[C@@H]23)n1,-1.05
23,COCCN(Cc1coc(-c2cccc(Cl)c2)n1)C1CC1,9.963
24,O=C(O)c1ccc(N2CCC(Cc3ccccc3)CC2)nn1,3.318
25,CCCN(CC(F)(F)F)C(=O)c1cc(F)cc2[nH]cnc12,-1.946
26,COCc1noc(-c2ccc(N3CCCC3c3nccs3)nc2)n1 (stereo not drawn),1.711

row,Structure (SMILES),Percent Effect [%]
1,Cc1noc(C2CCCN2C(=O)C2CCC2)n1 (stereo not drawn),124.3
2,O=C(CC1CCCC1)N1CCC(c2nnc(-c3ccccn3)o2)CC1,116.1
3,NC(=O)Cn1cc(NC(=O)NCC2CCN(c3ccccc3)C2)cn1 (stereo not drawn),6.849
4,C[C@@H]1CN(Cc2ccccn2)C[C@]12CCN(Cc1cccnc1)C2=O.O=C(O)C(F)(F)F.O=C(O)C(F)(F)F.O=C(O)C(F)(F)F,86.67
5,CN1CCN(C2CCN(c3cnc4ccccc4n3)CC2)C1=O,19.91
6,COCCn1c2c(ccc1=O)CC(NCc1cccnc1OC)CC2.O=C(O)C(F)(F)F.O=C(O)C(F)(F)F (stereo not drawn),97.75
7,Nc1nnc(CCCNc2ncnc3c2CCN(C(=O)C2CC2)C3)s1,2.255
8,COCCc1noc(CNC(C)(CO)C2CCCCC2)n1 (stereo not drawn),130.3
9,O=C(NCCCO)C1(CC2CC(c3ccc(F)cc3)=NO2)CCOCC1 (stereo not drawn),116.1
10,CC(CNS(C)(=O)=O)c1ccc(F)c(F)c1 (stereo not drawn),0.4429
11,CCN(Cc1ccccc1)C(=O)CCN1C[C@@H](C(=O)O)[C@H](C2CC2)C1,110.3
12,Cc1ccsc1C(Cc1ccccc1)NC(=O)CNC(=O)C1CC1 (stereo not drawn),-6.693
13,COCc1nn(C)c2c1CCN(Cc1cnn(C)c1)C2.O=C(O)C(F)(F)F,-18.26
14,O=C(Cn1cnc2ccccc2c1=O)Nc1cc(C2CC2)n[nH]1,0.387
15,O=C1CC(NCc2ccncc2)CN1Cc1cccc(F)c1 (stereo not drawn),-21.37
16,O=C(O)C(F)(F)F.O=C(O)C(F)(F)F.c1cncc(OCC2CC3(CCN(CC4CC4)CC3)CO2)c1 (stereo not drawn),-1.816
17,COc1ccc(CN2CCN(c3ncc(Cl)cn3)CC2)cc1,-2.887
18,CC(Cc1ccc2c(c1)OCO2)c1cn(CCc2c[nH]cn2)nn1 (stereo not drawn),-4.802
19,COc1ccccc1-c1c[nH]c(C2CCCN2)n1.Cl.Cl (stereo not drawn),-20.8
20,COCCc1noc(CN2CCc3nn(C(C)C)c(=O)cc3C2)n1,0.5745
21,Cn1ncc2c1C(COCC1CC1)CN(C(=O)Cc1ccsc1)C2 (stereo not drawn),0.3372
22,Cc1cc(C)n(-c2ccc(CNCc3ccc(OC(C)C)cc3)cn2)n1,-13.05
23,Cn1ccnc1CN1CCc2ncnc(N3CCCC(C#N)C3)c2CC1 (stereo not drawn),91.92
24,CCS(=O)(=O)N1CCC(OCCCc2ccccc2)C1 (stereo not drawn),-14.61
25,OC1(CNCCc2nc3c(s2)CCCC3)CNCCOC1 (stereo not drawn),109
26,CCc1nc(C2CCCN(c3nccc(C)n3)C2)no1 (stereo not drawn),-0.3429

row,Structure (SMILES),Percent Effect [%]
1,CCn1ccnc1-c1nccn1-c1ccccc1CN1CCOCC1,-5.226
2,O=C(c1ccc2[nH]ccc2c1)N1Cc2nc(CN3CCCC3)oc2C1,-7.855
3,CC(=O)c1cccc(NC(=O)CCn2nc(-c3cccs3)oc2=O)c1,94.26
4,CCOC(=O)CN1CCC2(CC1)CC(NC(=O)c1ccccn1)CO2 (stereo not drawn),-1.011
5,Cc1ccc(-c2nc(CN3CCC(N4CCNC4=O)CC3)co2)cc1,99.39
6,Cc1c(C(=O)O)oc2ccc(I)cc12,125.9
7,CC(C)(C)OC(=O)N1CCN(c2ccc(F)cc2)CC1C(=O)O (stereo not drawn),89.96
8,O=C(NCc1ccco1)N1CCC(n2cc(-c3ccccn3)nn2)CC1,27.21
9,Cc1nnc(C(C)N2CCc3[nH]c4ccccc4c3C2)o1 (stereo not drawn),119.5
10,Cc1noc(C)c1C(=O)N(Cc1ccsc1)CC1CCCO1 (stereo not drawn),-86.84
11,Cc1noc(CCCC(=O)NCC(c2ccco2)N2CCCCC2)n1 (stereo not drawn),-0.8117
12,Cc1nc2cc(O)nn2c(C)c1CCC(=O)NCc1cc(Br)cs1,111.2
13,CCOCc1cccc(NCc2c[nH]nc2-c2cccnc2)c1,-7.599
14,O=C(CCn1cccn1)N1CC[C@@H](c2ccc3ccccc3c2)[C@H](O)C1,28.28
15,CC1(C)CNC(=O)c2nc(CCN3CCOCC3)[nH]c2C1,-31.15
16,Cc1cc(Br)c(O)c(-c2nc(N3CCCCC3)sc2C)c1,122.7
17,Cc1ccccc1C(N)c1ccncc1.Cl (stereo not drawn),102.8
18,Cc1nc(N2CCN(C)CC2)ncc1C(=O)N1CCCCCC1,100.3
19,O=C(O)c1cc2c(nc1O)CC(c1cccs1)CC2=O (stereo not drawn),17.51
20,CNC(=O)c1cccc(CNC(C)c2cc(Cl)ccc2OC)c1 (stereo not drawn),8.961
21,CC(=O)N1CC[C@H]2OCC[C@@H](C(=O)N3CCCCO3)[C@@H]2C1,7.512
22,c1cc(CNCC2Cn3nncc3CO2)cs1 (stereo not drawn),14.09
23,CS(=O)(=O)c1snnc1C1CCN(Cc2ccc3nccnc3c2)CC1,138.8
24,Cc1occc1C(=O)N1CCCC2(CCN(c3ccsc3)C2=O)C1 (stereo not drawn),-9.998
25,CN1CCC(N(C)C(=O)CSc2ccc(F)c(F)c2)C1=O (stereo not drawn),-7.197
